Active and inactive are the calls of the source. The calls were made as follows: active = hit-call score of the fitted dose curve at least 0.9, where 1 is the maximum; inactive = score below 0.9.
Assay: CCTE_Deisenroth_5AR_NBTE_donor: CCTE's 5alpha-reductase NanoBRET Target Engagement Assay […], Deisenroth Lab (AID 2284319)
Conditions: actives raise or lower the signal
Description: CCTE_Deisenroth_5AR NBTE (5alpha-reductase NanoBRET Target Engagement Assay) is a cell-based, single-readout assay that uses HEK293T, a human kidney cell line, with measurements taken at 5 hours after chemical dosing in a 384 well plate. This assay includes a primary and secondary screen as well as an autofluorscence screen.CCTE_Deisenroth_5AR NBTE_donor is one of four assay components measured from the CCTE_Deisenroth_5AR NBTE assay. It is designed to make measurements of donor luminescence, as detected by bioluminescence intensity emission signals using spectrometry technology.Data from the assay component CCTE_Deisenroth_5AR NBTE_donor was analyzed into 1 assay endpoint. This assay endpoint, CCTE_Deisenroth_5AR NBTE_donor, was analyzed with bidirectional fitting relative to DMSO as the negative control and baseline of activity. Using a type of inducible reporter, gain or loss-of-signal activity can be used to understand changes in the donor luminescence as related to 5alpha-reductase catalytic function. Furthermore, this assay endpoint can be referred to as a secondary readout, because this assay has produced multiple assay endpoints where this one serves an artifact detection function.
For transient expression of the SRD5A2-NanoLuc fusion protein, HEK293T cells are reverse transfected with pNLF1-C-SRD5A2 expression vector and incubated for 20 hours to facilitate fusion protein expression. For assay setup, 384-well non-binding surface (NBS) microplates are pre-dispensed with test chemical across an 8-point concentration series (10 nM - 29.9 uM) with two technical replicates per run. Cell suspensions are dispensed into the microplates and incubated with test chemical for a duration of three hours. Following pre-incubation with test chemical, the testosterone tracer is dispensed into each well and incubated an additional two hours. The total incubation period with test chemical is five hours, with testosterone tracer added the final two hours to reach target engagement equilibrium. For the NanoBRET endpoint measurements, a solution of Nano-Glo substrate and extracellular NanoLuc inhibitor solution is added to each test well and immediately scanned on a plate reader configured with multichromatic emission settings for donor luminescence ([…]) and acceptor fluorescence ([…]). DMSO solvent controls are included as baseline control. Plate-matched samples are run with mock tracer conditions or testosterone tracer to discriminate any potential non-specific substrate interference.

SMILES | outcome | AC50
CCCCCCCCCCCC(=O)N(C)CC(=O)O | inactive | –
O=C(O)CCC(=O)O | inactive | –
Oc1ccc(-c2ccccc2)c(Cl)c1 | inactive | –
CCCCCCCCCCCCc1ccc(O)cc1 | inactive | –
C=CCOC(=O)c1ccc(C(=O)OCC=C)c(C(=O)OCC=C)c1 | inactive | –
O=C(OCc1ccccc1)c1ccc(O)cc1 | inactive | –
C=C[C@@]1(C)CC(=O)[C@]2(O)[C@@]3(C)[C@@H](O)CCC(C)(C)[C@@H]3[C@H](O)[C@H](OC(C)=O)[C@@]2(C)O1 | – | 9.91 µM (active)
CC(C)(C)NC(=O)[C@H]1CC[C@H]2[C@@H]3CC[C@H]4NC(=O)C=C[C@]4(C)[C@H]3CC[C@]12C | inactive | –
CC1=NN(c2ccc(S(=O)(=O)O)cc2)C(=O)C1N=Nc1ccccc1 (centres undefined) | inactive | –
CCCCCCCCCC[N+](C)(CCCCCCCCCC)CCC[Si](OC)(OC)OC | – | 33.2 µM (active)
COc1ccc(-c2coc3cc(O)cc(O)c3c2=O)cc1 | inactive | –
O=S(=O)(O)c1ccc(N=Nc2c(O)ccc3ccccc23)cc1 | – | 13.3 µM (active)
CN(C)c1ccc2nc3ccc(=[N+](C)C)cc-3sc2c1 | inactive | –
CCCCCCCCCCCCCC(=O)OC(C)C | inactive | –

Reference: PubChem BioAssay (EPA / NIEHS)
